# Assay results taken from PubChem BioAssay AID2284062 (EPA ToxCast).
# Calls of active or inactive are those of the source. Rule for the calls: active = hit-call score of the fitted dose curve at least 0.9, where 1 is the maximum; inactive = score below 0.9.
# Target: human CK1delta CK1 Kinase, CSNK1D (gene 1453) (UniProt P48730)
# Assay: ERF_TW_ENZ_hCSNK1D: Eurofins (ERF) Enzymatic Radiometric [10 uM ATP] Assay for human CK1delta CK1 Kinase
# Experimental: ERF_TW_ENZ_hCSNK1D is a biochemical, single-readout assay that uses extracted gene-proteins in a cell-free assay. Measurements were taken 0.5 hour after chemical dosing in a 96-well plate. See CK1delta Human CK1 Kinase Enzymatic Radiometric Assay [10 uM ATP], Panlabs.ERF_TW_ENZ_hCSNK1D is an assay component calculated from the ERF_TW_ENZ_hCSNK1D assay. It is designed to measure enzyme activity using a type of enzyme reporter as detected by scintillation counting with radiometry technology.Data from the assay component ERF_TW_ENZ_hCSNK1D was analyzed at the assay endpoint, ERF_TW_ENZ_hCSNK1D, in the positive analysis fitting direction relative to DMSO as the negative control and baseline of activity. Using a type of enzyme reporter, loss-of-signal activity can be used to understand changes in enzymatic activity as they relate to gene CSNK1D. To generalize the intended target to other relatable targets, this assay endpoint is annotated to the kinase intended target family, where the subfamily is serine/threonine kinase.
# CK1d (h) is incubated with 8 mM MOPS pH 7.0, 0.2 mM EDTA, 200 uM KRRRALS(p)VASLPGL, 10 mM MgAcetate and [gamma-33P]-ATP (specific activity and concentration as required). The reaction is initiated by the addition of the Mg/ATP mix. After incubation for 40 minutes at room temperature, the reaction is stopped by the addition of phosphoric acid to a concentration of 0.5%. […]
# Sequence of human CK1delta CK1 Kinase, CSNK1D (gene 1453) (P48730 whole entry, looked up): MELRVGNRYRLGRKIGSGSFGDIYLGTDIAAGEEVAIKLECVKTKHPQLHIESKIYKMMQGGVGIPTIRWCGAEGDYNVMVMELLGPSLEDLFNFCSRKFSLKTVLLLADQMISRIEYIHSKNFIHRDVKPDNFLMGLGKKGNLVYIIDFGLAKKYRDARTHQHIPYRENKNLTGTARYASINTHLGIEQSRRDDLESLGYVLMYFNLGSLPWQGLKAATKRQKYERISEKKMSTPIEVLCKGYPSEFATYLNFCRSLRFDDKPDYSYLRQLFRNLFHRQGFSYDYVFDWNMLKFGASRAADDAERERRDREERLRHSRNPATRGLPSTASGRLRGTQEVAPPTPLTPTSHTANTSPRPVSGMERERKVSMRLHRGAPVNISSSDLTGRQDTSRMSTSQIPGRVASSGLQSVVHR
row,Compound,AC50
1,O=C(/C=C/c1ccc(O)cc1)CC(=O)/C=C/c1ccc(O)cc1,1.66 µM (active)
